In test [1] the test system is Zika virus NS2B-NS3 protease (unlinked complex). As to the kind of experiment: Primary screen GU Rhodamine qHTS for Zika virus inhibitors: Unlinked NS2B-NS3 protease assay (AID 1347159). Note: nearly all actives have a fitted effect of over 60% in size. Note: potency is the fitted concentration of half-maximal effect. The essentials: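 Compounds, tested up to 114 microM, were incubated for 15 minutes with 25 nM unlinked NS2B-NS3 protease at pH 8.0. Cleavage of 1.5 microM Rhodamine110 substrate was then followed by fluorescence for 15 minutes.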
A general note: Quantitative high-throughput screening tests each substance at several concentrations.

The subject of test [2] is Zika virus NS2B-NS3 protease (linked construct). As to the kind of experiment: Primary screen NINDS Rhodamine qHTS for Zika virus inhibitors (AID 1347160). Note: nearly all actives have a fitted effect of over 55% in size. The essentials: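 Percent inhibition, normalized to uninhibited and enzyme-free controls, is fitted to a 4-parameter Hill equation. Fluorescence change comes from a 15-min cleavage of 1.5 microM bis-peptide Rhodamine110 substrate by 25 nM linked NS2B-NS3 at room temperature.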

The structures appear in SMILES notation. Results filed as inconclusive are left out. A call without a number means that no potency is given here. Active and inactive are the calls of the source. Calls come from the whole dose curve; as a rule, active = well fitted inhibition curve with a large enough effect; inconclusive = small, poorly fitted or top-dose-only effect; inactive = no such curve, though single readings can be large or run the other way.

Consider `N#Cc1cc(C2=Nc3ccc(Br)cc3NC(=O)C2)ccn1`, for which the Potency entry in test [1] and in test [2] was “inactive” in each case.

Regarding `CC(C)(O)C1CC(=O)C2(C)C(CCC3(C)C(c4ccoc4)OC(=O)C4OC432)C12CCC(=O)OC2` (configuration not stated), the Potency entry in test [1] and in test [2] was “inactive” each time.

Turning to `CC(C)(O)/C=C/C(=O)[C@](C)(O)[C@H]1[C@H](O)C[C@@]2(C)[C@@H]3CC=C4[C@@H](C[C@H](O[C@@H]5O[C@H](CO)[C@@H](O)[C@H](O)[C@H]5O)C(=O)C4(C)C)[C@]3(C)C(=O)C[C@]12C`, the Potency result in test [1] and in test [2] was “inactive” in each case.

`COc1ccc(CNCc2cccc3ccccc23)cc1`: the Potency entry in test [1] and in test [2] was “inactive” in each case.

`Cc1ccnc(NC(=O)C(C)c2cccc(C(=O)c3ccccc3)c2)c1` (configuration not stated): the Potency entry in test [1] and in test [2] was “inactive” each time.

With `CCC(CC)C(=O)OC12C(OC(=O)C(C)C)C(C)C3(O)C(C=C(CO)CC4(O)C(=O)C(C)=CC43)C1C2(C)C` (configuration not stated), the Potency result in test [1] and in test [2] was “inactive” each time.

For `CO[C@H]1[C@@H](O)[C@H](O[C@H]2CC[C@@]3(C)C(CCC4C3CC[C@]35COC6(COC(=O)C6)C3CCC45O)C2)O[C@@H](C)[C@@H]1OC1OC(CO)C(OC2OC(CO)C(O)C(O)C2O)C(O)C1O` (some centres not stated), the Potency result in test [1] and in test [2] was “inactive” throughout.

On to `CCCC1(CCC)CCC2(CCN(CCCN(CC)CC)C2)CC1`, for which the Potency entry in test [1] and in test [2] was “inactive” throughout.

Regarding `O=C(NCCCCCCCCNC(=O)C(Cl)Cl)C(Cl)Cl`, the Potency entry in test [1] and in test [2] was “inactive” in each case.

Consider `C[C@@H]1C[C@H]2O[C@@]3(O[C@@H]2C(C)(C)O)C(O)[C@@]2(C)C4CCC5C(C)(C)[C@@H](O[C@H]6OC[C@H](O)[C@@H](O)[C@@H]6O)CC[C@@]56C[C@@]46CC[C@]2(C)C13` (some centres not stated), for which the Potency entry in test [1] and in test [2] was “inactive” throughout.

Regarding `CCOC(=O)C1=Cc2ccc(C(F)(F)C(F)(F)F)cc2N=C(N)C1`, the Potency result in test [1] and in test [2] was “inactive” each time.

`COc1cc(NC(=O)c2cc(C3CC3)on2)c(OC)cc1Cl`: the Potency result in test [1] and in test [2] was “inactive” in each case.

As to `C=C1CC2[C@@]3(C)C=CC(=O)C(C)(C)C3=C(O)C(=O)[C@@]2(C)C2(C(=O)OC)C(=O)C(C)OC(=O)[C@@]12C` (some centres not stated), the Potency entry in test [1] and in test [2] was “inactive” throughout.

On to `CC(C)S(=O)(=O)c1ccc2nccc(Nc3ccc4scnc4c3)c2c1`, for which the Potency result in test [1] and in test [2] was “inactive” each time.

Turning to `CC1(CO)CC2C(O)C3=C(CC(C)(O)C2C1)C(=O)OC3` (configuration not stated), the Potency entry in test [1] and in test [2] was “inactive” throughout.

In the case of `Nc1nc(OCc2cc(Br)cs2)c2[nH]cnc2n1`, the Potency entry in test [1] and in test [2] was “inactive” each time.

Turning to `O=C(NC[C@H]1CN(c2ccc(N3CCOCC3=O)cc2)C(=O)O1)c1ccc(Cl)s1`, the Potency entry in test [1] and in test [2] was “inactive” in each case.

Consider `CCC(C)c1ccc(NC(=O)Cn2cnc3c2c(=O)n(C)c(=O)n3C)cc1` (configuration not stated), for which the Potency result in test [1] and in test [2] was “inactive” in each case.

In the case of `COc1cc([C@H]2O[C@H](c3cc(OC)c4c(c3)OCO4)[C@H](C)[C@H]2C)cc(OC)c1OC`, the Potency result in test [1] and in test [2] was “inactive” each time.

Consider `CC(C)CCCCC(=O)N[C@@H](CO)C(=O)N[C@@H](CC(C)C)C(=O)[C@@]1(CO)CO1`, for which the Potency entry in test [1] and in test [2] was “inactive” throughout.

Regarding `O=C(Nc1ccccc1)N1CCN(c2nc(-c3ccccc3)ns2)CC1`, the Potency entry in test [1] and in test [2] was “inactive” in each case.

In the case of `C=C(C(=O)OC)[C@@H]1CC=C2C=CC(=O)[C@H](C)[C@@]2(C)C1`, the Potency result in test [1] and in test [2] was “inactive” each time.

Consider `COc1ccccc1OCCNCC(O)CCOc1cccc2[nH]c3ccccc3c12` (configuration not stated), for which the Potency result in test [1] and in test [2] was “inactive” throughout.

Regarding `OC1C=C2C3CN(Cc4cc5c(cc43)OCO5)C2CC1O` (configuration not stated), the Potency entry in test [1] and in test [2] was “inactive” throughout.

Take `CS(=O)(=O)Nc1ccc2oc3c(OC(F)F)ccc(C(=O)Nc4c(Cl)cncc4Cl)c3c2c1`: the Potency result in test [1] and in test [2] was “inactive” each time.

With `O=c1cc(NCCCN[C@@H]2CCOc3c(Br)cc(Br)cc32)[nH]c2ccsc12`, the Potency result in test [1] and in test [2] was “inactive” each time.

As to `CCN1CCN(Cc2ccc(NC(=O)c3ccc(C)c(Oc4ccnc5[nH]ccc45)c3)cc2C(F)(F)F)CC1`, the Potency result in test [1] and in test [2] was “inactive” in each case.

As to `COC1=CC(=O)C[C@@H](C)[C@@]12Oc1c(Cl)c(OC)cc(OC)c1C2=O`, the Potency entry in test [1] and in test [2] was “inactive” each time.

Consider `O=S1(=O)CCN(Cc2cc(NCC3CCOCC3)c3[nH]c(-c4ccccc4)cc3c2)CC1`, for which the Potency result in test [1] and in test [2] was “inactive” in each case.

Regarding `Cc1cc(-c2nc(-c3ccc(OC(F)(F)F)cc3)no2)nn1Cc1ccnc(N2CCN(C3CC3)CC2)c1`, the Potency entry in test [1] and in test [2] was “inactive” throughout.

Take `COc1cc2ncnc(Oc3ccc(CC(=O)Nc4cnn(C(C)C)c4)cc3)c2cc1OC`: the Potency entry in test [1] and in test [2] was “inactive” each time.

Turning to `Cc1cc2c(c(=O)o1)C=C1CC[C@H]([C@H](C)Cn3cnc(=N)c4[nH]cnc43)C[C@@H]1O2`, the Potency result in test [1] and in test [2] was “inactive” each time.

On to `CC1(C)Oc2ncnc(N)c2N=C1c1ccc(C23CCC(CC(=O)O)(CC2)CC3)cc1`, for which the Potency in test [1] is 50.1 µM (active). Moreover, the Potency entry in test [2] was “inactive”.

`C=C1C(OC2OC(CO)C(O)C(O)C2O)CC2C(C)(C)C(O)CCC2(C)C1CC/C(C)=C\COC(=O)CC(=O)O` (configuration not stated): the Potency result in test [1] and in test [2] was “inactive” each time.

As to `CC12CCC(OC3OC(CO)C(O)C(O)C3OC3OC(CO)C(O)C(O)C3O)CC1CCC1C2CCC2(C)/C(=C3/COC(=O)C3)CCC12O` (configuration not stated), the Potency result in test [1] and in test [2] was “inactive” each time.

Take `C[C@@H]1C[C@H](C)CN(CCC(=O)Nc2ccc(Br)cc2)C1`: the Potency entry in test [1] and in test [2] was “inactive” throughout.

The values are drawn from PubChem BioAssay (NCATS).
